Measured values reported in PubChem BioAssay (NCI).
The panel holds about 83,000 compounds, 20% with a hit somewhere; the sample as a whole holds those more often.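 Testing used 96-well plates and a 48-hour single-concentration exposure. Example: -40 means 40% of the starting cells died.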 Activity calls are given as the source filed them. Rule for the calls: active = growth percent below 10; inactive = the rest.

Tests used:
Experiment in all cases: NCI-60 one-dose screen, 48 h (100 = growth as untreated, 0 = no growth, -100 = all killed)
Conditions in all cases: 10 µM unless noted
HCT-15 colon = test system: HCT-15 colon
HT29 colon = test system: HT29 colon
SNB-75 CNS = test system: SNB-75 CNS
SNB-19 CNS = test system: SNB-19 CNS
U251 CNS = test system: U251 CNS
PC-3 prostate = test system: PC-3 prostate
SK-MEL-5 melanoma = test system: SK-MEL-5 melanoma
UACC-62 melanoma = test system: UACC-62 melanoma
LOX IMVI melanoma = test system: LOX IMVI melanoma
SK-MEL-28 melanoma = test system: SK-MEL-28 melanoma
SK-MEL-2 melanoma = test system: SK-MEL-2 melanoma
EKVX NSCLC = test system: EKVX NSCLC
SN12C renal = test system: SN12C renal
UO-31 renal = test system: UO-31 renal
TK-10 renal = test system: TK-10 renal
ACHN renal = test system: ACHN renal
CAKI-1 renal = test system: CAKI-1 renal
A498 renal = test system: A498 renal
CCRF-CEM leukemia = test system: CCRF-CEM leukemia
MOLT-4 leukemia = test system: MOLT-4 leukemia

Measured: growth

CC(C)=CCC[C@](C)(O)[C@H]1CC[C@]2(C)[C@@H]1CC[C@@H]1[C@@]3(C)CC[C@H](OC(=O)CCC(=O)O)C(C)(C)[C@@H]3CC[C@]12C
active: HT29 colon 2.98% [100 µM] | U251 CNS 2.41% [100 µM] | SK-MEL-5 melanoma -41.3% [100 µM] | UACC-62 melanoma -75.4% [100 µM] | LOX IMVI melanoma -64.1% [100 µM] | SK-MEL-28 melanoma -46% [100 µM] | SK-MEL-2 melanoma -13.1% [100 µM] | CCRF-CEM leukemia 3.55% [100 µM] | MOLT-4 leukemia 5.86% [100 µM]
inactive: HCT-15 colon 19.3% [100 µM] | SNB-75 CNS 43.3% [100 µM] | SNB-19 CNS 24.1% [100 µM] | PC-3 prostate 27.4% [100 µM] | EKVX NSCLC 45.3% [100 µM] | SN12C renal 15% [100 µM] | UO-31 renal 19.5% [100 µM] | TK-10 renal 49.6% [100 µM] | ACHN renal 21.4% [100 µM] | CAKI-1 renal 21.4% [100 µM] | A498 renal 40.1% [100 µM]

Cc1cnc(N)nc1OCC(C)(C)CNC(=O)c1cccc(-c2ccc(S(=O)(=O)Nc3ccc4c(c3)N(C(=O)C3CC3)CCC4)cc2)c1
active: SK-MEL-5 melanoma -36.1%
inactive: HCT-15 colon 67.6% | HT29 colon 42.1% | SNB-75 CNS 48.1% | SNB-19 CNS 67.9% | U251 CNS 59.4% | PC-3 prostate 51.8% | UACC-62 melanoma 47.8% | LOX IMVI melanoma 76.6% | SK-MEL-28 melanoma 82.4% | SK-MEL-2 melanoma 67.7% | EKVX NSCLC 62.9% | SN12C renal 68.5% | UO-31 renal 62% | TK-10 renal 76.6% | ACHN renal 70.2% | CAKI-1 renal 52.1% | A498 renal 37.3% | CCRF-CEM leukemia 61.7% | MOLT-4 leukemia 29.1%

CCOC(=O)c1nn(C2CCCCO2)c2ccc(NS(=O)(=O)c3ccc(C)cc3)cc12 (stereo not given)
inactive: HCT-15 colon 105% | HT29 colon 102% | SNB-75 CNS 80.5% | SNB-19 CNS 99.6% | U251 CNS 90.6% | PC-3 prostate 92.6% | SK-MEL-5 melanoma 98.7% | UACC-62 melanoma 86.6% | LOX IMVI melanoma 99.3% | SK-MEL-28 melanoma 101% | SK-MEL-2 melanoma 106% | EKVX NSCLC 102% | SN12C renal 93.6% | UO-31 renal 82.7% | TK-10 renal 111% | ACHN renal 94.3% | CAKI-1 renal 77.8% | A498 renal 62.9% | CCRF-CEM leukemia 98.9% | MOLT-4 leukemia 86.2%

CC1(C)CC[C@]23CC[C@]4(C)[C@H](CC[C@@H]5[C@@]6(C)C/C(=C/c7ccncc7)C(=O)C(C)(C)[C@@H]6CC[C@]54C)[C@H]2[C@H]1OC3=O
active: SNB-75 CNS -49.9% [100 µM]
inactive: HCT-15 colon 76.5% [100 µM] | HT29 colon 71.5% [100 µM] | SNB-19 CNS 17.3% [100 µM] | U251 CNS 39.2% [100 µM] | PC-3 prostate 50.5% [100 µM] | SK-MEL-5 melanoma 36.3% [100 µM] | UACC-62 melanoma 56.4% [100 µM] | LOX IMVI melanoma 76.7% [100 µM] | SK-MEL-28 melanoma 87.7% [100 µM] | SK-MEL-2 melanoma 29.5% [100 µM] | EKVX NSCLC 85.5% [100 µM] | SN12C renal 65.6% [100 µM] | UO-31 renal 91.8% [100 µM] | TK-10 renal 51.5% [100 µM] | ACHN renal 43.9% [100 µM] | CAKI-1 renal 50.8% [100 µM] | A498 renal 58.6% [100 µM] | CCRF-CEM leukemia 79.3% [100 µM] | MOLT-4 leukemia 69.1% [100 µM]

O=C1/C(=C\c2cn(CC(O)CN3CCCCC3)c3ccccc23)c2ccccc2N1c1c(Cl)cccc1Cl (stereo not given)
active: HCT-15 colon -72.8% | HT29 colon -85% | SNB-75 CNS -98.6% | SNB-19 CNS -71.2% | U251 CNS -93.8% | PC-3 prostate -88.7% | SK-MEL-5 melanoma -100% | UACC-62 melanoma -84% | LOX IMVI melanoma -85.1% | SK-MEL-28 melanoma -94.4% | SK-MEL-2 melanoma -83.4% | EKVX NSCLC -81.3% | SN12C renal -68.2% | UO-31 renal -79.8% | TK-10 renal -75.9% | ACHN renal -90.5% | CAKI-1 renal -80.3% | A498 renal -96.3% | CCRF-CEM leukemia -4.36% | MOLT-4 leukemia -30%

CCn1cc(-c2ccnc(NCCNS(=O)(=O)c3cccc4ccccc34)c2)c(-c2cccc(O)c2)n1
inactive: HCT-15 colon 96.7% | HT29 colon 92.9% | SNB-75 CNS 107% | SNB-19 CNS 106% | U251 CNS 53% | PC-3 prostate 83.2% | SK-MEL-5 melanoma 95.8% | UACC-62 melanoma 97.2% | LOX IMVI melanoma 111% | SK-MEL-28 melanoma 107% | SK-MEL-2 melanoma 111% | EKVX NSCLC 96.9% | SN12C renal 96.7% | UO-31 renal 90.3% | TK-10 renal 114% | ACHN renal 100% | CAKI-1 renal 102% | A498 renal 91.5% | CCRF-CEM leukemia 95% | MOLT-4 leukemia 93.1%

Cc1ccc(N)c(O)c1
inactive: HCT-15 colon 83.8% | HT29 colon 95.8% | SNB-75 CNS 32.7% | SNB-19 CNS 102% | U251 CNS 92.7% | PC-3 prostate 75.8% | SK-MEL-5 melanoma 96.1% | UACC-62 melanoma 101% | LOX IMVI melanoma 86.6% | SK-MEL-28 melanoma 103% | SK-MEL-2 melanoma 100% | EKVX NSCLC 98.6% | SN12C renal 115% | UO-31 renal 84.5% | TK-10 renal 158% | ACHN renal 91% | CAKI-1 renal 94.8% | A498 renal 50.7% | CCRF-CEM leukemia 77.9% | MOLT-4 leukemia 106%

CCOC(=O)c1nn(C2CCCCO2)c2ccc(NC(=O)CSc3nc4ccccc4c(=O)[nH]3)cc12 (stereo not given)
inactive: HCT-15 colon 99.5% | HT29 colon 125% | SNB-75 CNS 68.5% | SNB-19 CNS 76.3% | U251 CNS 97.2% | PC-3 prostate 105% | SK-MEL-5 melanoma 98.1% | UACC-62 melanoma 94.5% | LOX IMVI melanoma 96.2% | SK-MEL-28 melanoma 105% | SK-MEL-2 melanoma 105% | EKVX NSCLC 102% | SN12C renal 87% | UO-31 renal 79.6% | TK-10 renal 108% | ACHN renal 93.6% | CAKI-1 renal 77.7% | A498 renal 69.7% | CCRF-CEM leukemia 93.1% | MOLT-4 leukemia 103%

CC(C)=CC/C=C(/C)[C@H]1CC[C@]2(C)[C@@H]1CC[C@@H]1[C@@]3(C)CCCNC(C)(C)[C@@H]3CC[C@]12C
active: HCT-15 colon -53.6% [100 µM] | HT29 colon -64.7% [100 µM] | SNB-75 CNS -84.4% [100 µM] | SNB-19 CNS -63.1% [100 µM] | U251 CNS -63.3% [100 µM] | PC-3 prostate -65% [100 µM] | SK-MEL-5 melanoma -71.2% [100 µM] | UACC-62 melanoma -95.2% [100 µM] | LOX IMVI melanoma -46% [100 µM] | SK-MEL-28 melanoma -87.1% [100 µM] | SK-MEL-2 melanoma -70% [100 µM] | EKVX NSCLC -71.2% [100 µM] | SN12C renal -85.2% [100 µM] | UO-31 renal -82.1% [100 µM] | TK-10 renal -67% [100 µM] | ACHN renal -77% [100 µM] | CAKI-1 renal -79.9% [100 µM] | A498 renal -88.6% [100 µM] | CCRF-CEM leukemia -15.7% [100 µM] | MOLT-4 leukemia -25.6% [100 µM]

Nc1nc(Cl)c2ncn(Cc3cc4c(cc3I)OCO4)c2n1
inactive: HCT-15 colon 25.1% | SNB-75 CNS 73.5% | SNB-19 CNS 61.9% | U251 CNS 53.5% | PC-3 prostate 39.1% | SK-MEL-5 melanoma 72% | UACC-62 melanoma 45.7% | LOX IMVI melanoma 11.8% | SK-MEL-28 melanoma 87.7% | SK-MEL-2 melanoma 57.1% | EKVX NSCLC 95.8% | SN12C renal 33% | UO-31 renal 34.7% | TK-10 renal 23.6% | ACHN renal 56.7% | CAKI-1 renal 47.5% | A498 renal 61.8% | CCRF-CEM leukemia 26.3% | MOLT-4 leukemia 52.6%
active: HT29 colon 9.61%

O=c1[nH]c2cc(Cl)c(Cl)cc2n2cc3ncccc3c12
inactive: HCT-15 colon 85.9% | HT29 colon 67.9% | SNB-75 CNS 67.2% | SNB-19 CNS 86.8% | U251 CNS 72.6% | PC-3 prostate 72.8% | SK-MEL-5 melanoma 84.8% | UACC-62 melanoma 57.8% | LOX IMVI melanoma 81.6% | SK-MEL-28 melanoma 120% | SK-MEL-2 melanoma 112% | EKVX NSCLC 82.3% | SN12C renal 83% | UO-31 renal 56.9% | TK-10 renal 94.1% | ACHN renal 89.7% | CAKI-1 renal 59.9% | A498 renal 73.6% | CCRF-CEM leukemia 52.1% | MOLT-4 leukemia 58.8%

CCCCCN(CCCCC)CCCCCCCCN1CCCc2ccccc21
inactive: HCT-15 colon 89.7% | HT29 colon 25.6% | SNB-75 CNS 76.6% | SNB-19 CNS 102% | U251 CNS 101% | PC-3 prostate 79.5% | SK-MEL-5 melanoma 100% | UACC-62 melanoma 101% | LOX IMVI melanoma 61.4% | SK-MEL-28 melanoma 105% | SK-MEL-2 melanoma 89.7% | EKVX NSCLC 76.7% | SN12C renal 89.7% | UO-31 renal 62% | TK-10 renal 89% | ACHN renal 91.1% | CAKI-1 renal 54.8% | A498 renal 114% | CCRF-CEM leukemia 81.7% | MOLT-4 leukemia 27.7%
